Measurements reported in PubChem BioAssay (NCI).
“And” between values parts separate entries of the source, which are not always exact repeats. Equal entries are not always repeated. Compounds without any hit were thinned out: in the full panel of roughly 83,000, 20% have a hit.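 The endpoint reported here, percent growth, reads 100 for growth as untreated, 0 for no net growth and -100 for all cells dead.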 Values without a mark were called inactive. The source made the active and inactive calls. How the source made its calls: active means growth percent below 10; inactive means the rest.

These compounds were tested on HL-60(TB) leukemia (assay: NCI-60 one-dose screen, 48 h (100 = growth as untreated, 0 = no growth, -100 = all killed)). Details: 10 µM unless noted.
In the case of `CCOC(=O)c1cn2c3c(cc(F)cc3c1=O)C(CC)c1ccccc1C2` (stereo not given), the growth was 94.9%.
In the case of `O=C1c2ccccc2C(=O)N1/N=C/c1ccc2c(c1)OCO2`, the growth was 88.1%.
`CCCCCCCCOC(=O)c1ccc(O)c(OC)c1` showed a growth of 30.9%.
Work on `O=S(=O)(NCCCNc1cc(-c2cn(-c3ccccc3)nc2-c2cccc(O)c2)ccn1)c1ccccc1` yielded a growth of 42.8%.
`CCn1cc(C(=O)O)c(=O)c2cc(F)c(N3CCN(CC(=O)Nc4ccc(C(C)=O)cc4)CC3)cc21` was tested, and the growth was 95.7%.
In the case of `O=C(Nc1nc(-c2ccccc2Cl)cs1)c1cc(-c2ccccc2)nc2ccc(Cl)cc12`, the growth was -3.8% (active).
In the case of `Cc1nc2cncc(C#Cc3cncc(C(=O)Nc4ccc(CN5CCN(C)CC5)c(C(F)(F)F)c4)c3)c2nc1C`, the growth was -8.15% (active).
In the case of `COC(=O)/C=C1\S/C(=N\NS(=O)(=O)c2ccc(C)cc2)N(c2ccccc2)C1=O`, the growth was 105%.
For `COc1ccccc1S(=O)(=O)Nc1ccc2c(c1)CN(C)C(=O)N2`, the growth was 21.9%.
`CN(C)c1ccc(/C=N/n2c(-c3cc(F)c(Cl)cc3Cl)nn(CN3CCOCC3)c2=S)cc1` gave a growth of 101%.
Compound `CCCCCCN1C(=O)C2=C(c3ccc(Cl)cc3)Nc3c(c(C)nn3-c3ccccc3)C2c2ccccc21` (stereo not given) has a growth of 102%.
`O=C1c2cccc3cccc(c23)C(=O)N1N1C(=O)c2cccc3c(N4CCOCC4)ccc(c23)C1=O` showed a growth of 125%.
`COc1cnc2c(c1)C(=O)c1c-2n(CCCN2CCNCC2)c(=O)c2cc(F)ccc12` was tested, and the growth was -25% (active).
For `CCCCc1ccc(Nc2ccc(Nc3ccc(CCCC)cc3S(=O)(=O)O)c3c2C(=O)c2ccccc2C3=O)c(S(=O)(=O)O)c1`, the growth was 96%.
`COc1ccc(/C=C/C(=O)O)cc1OC` was tested, and the growth was 103% and 102%.
In the case of `CN(c1cc2ncc(=O)[nH]c2cc1NC(N)=NCc1ccc(Cl)cc1)C1CCCCC1`, the growth was 52.9%.
Work on `CCC1OC(OC)C=CC1=O` (stereo not given) yielded a growth of 77%.
`CC1(C)Cc2c(cn(Cc3ccccc3)c2-c2ccccc2)-c2oncc21` gave a growth of 85.7%.
For `O=C(c1ccccc1)C1OC1c1ccc([N+](=O)[O-])cc1` (stereo not given), the growth was 61.6%.
`O=[N+]([O-])c1ccc(N/N=C(/C(=N/Nc2ccc([N+](=O)[O-])cc2)c2ccccc2)c2ccccc2)cc1` was tested, and the growth was 117%.
`C#Cc1ccc(-n2c(/C=C/c3ccc(Cl)c(F)c3)nc3ncccc3c2=O)cc1` was tested, and the growth was -35.9% (active).
`O=C(NCCCCNC(=O)OCc1ccc2c(Cl)cc(Cl)c(O)c2n1)OCc1ccc2c(Cl)cc(Cl)c(O)c2n1` was tested, and the growth was -49.2% (active).
With `COc1cccc2nc(Nc3cccc(NC(=O)c4cc(N5CCOCC5)cc(C(F)(F)F)c4)c3)ccc12` the growth was 93.5%.
In the case of `Nc1cc2ccccc2c(O)c1O`, the growth was 4.42% (active).
Compound `CCOC(=O)c1c2c(n3ccc(C)cc13)C(=O)c1ccccc1C2=O` has a growth of 76.1%.
Work on `C/C=C(\C)C(C(=O)NC1CCCCC1)N(C(=O)C1CCc2cc(F)ccc2O1)c1ccc(Cl)cc1` (stereo not given) yielded a growth of 97.8%.
`Cc1ccc2[nH]c3ccccc3c2c1` gave a growth of 99.7%.
With `O=C(CSc1nc(-c2ccccc2)[nH]c1S(=O)(=O)c1ccccc1)NC1CC1` the growth was 101%.
With `CC[C@H](C)C(=O)O[C@H]1CCC=C2C=C[C@H](C)C(CCC3C[C@@H](O)CC(=O)O3)[C@H]21` (stereo not given in full) the growth was 97.8%.
`Oc1ccc(Cl)cc1/C=N\NC(=S)N/N=C/c1cc(Cl)ccc1O` was tested, and the growth was 12.2%.
With `COc1ccc(OC)c(/C=N/Nc2ncnc3c2c(C)nn3C)c1` the growth was 88.9%.
With `CC(C)=NNc1ccc([N+](=O)[O-])cc1[N+](=O)[O-]` the growth was 57.5%.
With `COC(=O)C(=C\c1ccc2c(c1)OCO2)/C(=C/c1ccc2c(c1)OCO2)C(=O)OC` the growth was 112%.
For `CCOC(=O)c1cn2ncnc(Oc3ccc(NC(=O)NC4CCCCC4)c(Cl)c3)c2c1C`, the growth was 70.9%.
Work on `O=c1oc2cc(OS(=O)(=O)c3ccccc3)c(Cl)cc2c2c1CCCCCC2` yielded a growth of 87.6%.
Compound `Cn1ncc2c(Nc3ccc(Br)cc3)nc(Nc3ccc(Br)cc3)nc21` has a growth of 69.2%.
With `O=C1N[C@H]2[C@H](CS[C@H]2CCCCC(=O)N(CCP(c2ccccc2)c2ccccc2)CCP(c2ccccc2)c2ccccc2)N1` the growth was 72.8%.
`C=C1C(=O)O[C@H]2[C@H]1CC/C(COC(=O)CSCCSCC(=O)OC/C1=C/CC[C@@]3(C)O[C@H]3[C@H]3OC(=O)C(=C)[C@@H]3CC1)=C\CC[C@@]1(C)O[C@@H]21` was tested, and the growth was -58.8% (active).
With `O=c1c(CNc2ccc(S(=O)(=O)Nc3nccs3)cc2)coc2ccccc12` the growth was 89.6%.
For `C[C@H](c1nc2ccc(N)cc2[nH]1)[C@H]1CC[C@H]2[C@@H]3CCC4=CC(=O)CC[C@]4(C)[C@H]3CC[C@]12C`, the growth was -50.2% (active).
